Reference: the supplement of paper PMC8728848
Only a selection was taken, and the strongest signals are over-represented in it overall.

Key:
Test in all cases: glycan array binding signal (z-score within array); higher = stronger binding
Details in all cases: glycan notation: IUPAC condensed, linker removed; mutation: R82H, R255H
[1] = biological target: Fuc(a1-2)Gal(b1-3)GlcNAc(b1-3)[Gal(b1-4)GlcNAc(b1-6)]Gal(b1-4)Glc
Summary of the method: (§1)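 The binding signal is a Z-score computed within each array and averaged over linkers. Arrays of the same protein sequence at different concentrations or buffers were also averaged together. Data originate from 3228 arrays in the Consortium for Functional Glycomics database, kept only where the protein sequence was available.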

[2] = biological target: Fuc(a1-2)Gal(b1-3)[Fuc(a1-4)]GlcNAc(b1-2)Man(a1-3)[Fuc(a1-2)Gal(b1-3)[Fuc(a1-4)]GlcNAc(b1-2)Man(a1-3)]Man(b1-4)GlcNAc(b1-4)GlcNAc
Summary of the method: as §1

[3] = biological target: Fuc(a1-2)[Gal(a1-3)]Gal(b1-3)GlcNAc(b1-2)Man(a1-3)[Fuc(a1-2)[Gal(a1-3)]Gal(b1-3)GlcNAc(b1-2)Man(a1-6)]Man(b1-4)GlcNAc(b1-4)GlcNAc
Summary of the method: as §1

[4] = biological target: Fuc(a1-2)[Gal(a1-3)]Gal(b1-4)GlcNAc(b1-6)GalNAc
Summary of the method: as §1

[5] = biological target: Fuc(a1-2)[GalNAc(a1-3)]Gal
Summary of the method: as §1

[6] = biological target: Fuc(a1-2)[GalNAc(a1-3)]Gal(b1-3)GalNAc(b1-3)Gal(a1-4)Gal(b1-4)Glc
Summary of the method: as §1

[7] = biological target: Fuc(a1-2)[GalNAc(a1-3)]Gal(b1-3)GlcNAc(b1-2)Man(a1-3)[Fuc(a1-2)[GalNAc(a1-3)]Gal(b1-3)GlcNAc(b1-2)Man(a1-6)]Man(b1-4)GlcNAc(b1-4)GlcNAc
Summary of the method: as §1

[8] = biological target: Fuc(a1-2)[GalNAc(a1-3)]Gal(b1-4)GlcNAc(b1-2)Man(a1-3)[Fuc(a1-2)[GalNAc(a1-3)]Gal(b1-4)GlcNAc(b1-2)Man(a1-6)]Man(b1-4)GlcNAc(b1-4)GlcNAc
Summary of the method: as §1

[9] = biological target: Fuc(a1-2)[GalNAc(a1-3)]Gal(b1-4)GlcNAc(b1-3)Gal(b1-4)GlcNAc
Summary of the method: as §1

[10] = biological target: Fuc(a1-2)[GalNAc(a1-3)]Gal(b1-4)GlcNAc(b1-3)[Fuc(a1-2)[GalNAc(a1-3)]Gal(b1-4)GlcNAc(b1-6)]GalNAc
Summary of the method: as §1

[11] = biological target: Fuc(a1-3)[Gal(b1-4)]GlcNAc(b1-6)GalNAc
Summary of the method: as §1

[12] = biological target: Fuc(a1-3)[Gal3S(b1-4)]Glc
Summary of the method: as §1

Fuc(a1-4)GlcNAc = biological target: Fuc(a1-4)GlcNAc
Summary of the method: as §1

[13] = biological target: Gal(a1-3)Gal(b1-3)GlcNAc(b1-2)Man
Summary of the method: as §1

[14] = biological target: Gal(a1-3)[Gal(a1-4)]Gal(b1-4)GlcNAc
Summary of the method: as §1

Gal(a1-4)Gal(b1-4)Glc = biological target: Gal(a1-4)Gal(b1-4)Glc
Summary of the method: as §1

Gal(b1-2)Gal = biological target: Gal(b1-2)Gal
Summary of the method: as §1

Gal(b1-3)GalNAc = biological target: Gal(b1-3)GalNAc
Summary of the method: as §1

[15] = biological target: Gal(b1-3)GalNAc(b1-3)Gal(a1-4)Gal(b1-4)Glc
Summary of the method: as §1

[16] = biological target: Gal(b1-3)GalNAc(b1-4)Gal(b1-4)Glc
Summary of the method: as §1

[17] = biological target: Gal(b1-3)GlcNAc(a1-3)Gal(b1-4)GlcNAc
Summary of the method: as §1

[18] = biological target: Gal(b1-3)GlcNAc(b1-3)Gal(b1-4)Glc
Summary of the method: as §1

[19] = biological target: Gal(b1-3)GlcNAc(b1-6)GalNAc
Summary of the method: as §1

[20] = biological target: Gal(b1-3)[Fuc(a1-4)]GlcNAc(b1-6)GalNAc
Summary of the method: as §1

Gal(b1-4)GlcNAc(b1-2)Man = biological target: Gal(b1-4)GlcNAc(b1-2)Man
Summary of the method: as §1

[21] = biological target: Gal(b1-4)GlcNAc(b1-3)Gal(b1-4)GlcNAc(b1-2)Man(a1-3)[Gal(b1-4)GlcNAc(b1-3)Gal(b1-4)GlcNAc(b1-2)Man(a1-6)]Man(b1-4)GlcNAc(b1-4)GlcNAc
Summary of the method: as §1

[22] = biological target: Gal(b1-4)GlcNAc(b1-3)Gal(b1-4)GlcNAc(b1-3)Gal(b1-4)GlcNAc(b1-3)Gal(b1-4)GlcNAc(b1-3)Gal(b1-4)GlcNAc(b1-2)[Gal(b1-4)GlcNAc(b1-3)Gal(b1-4)GlcNAc(b1-3)Gal(b1-4)GlcNAc(b1-3)Gal(b1-4)GlcNAc(b1-3)Gal(b1-4)GlcNAc(b1-6)]Man(a1-6)[Gal(b1-4)GlcNAc(b1-3)Gal(b1-4)GlcNAc(b1-3)Gal(b1-4)GlcNAc(b1-3)Gal(b1-4)GlcNAc(b1-3)Gal(b1-4)GlcNAc(b1-2)Man(a1-3)]Man(b1-4)GlcNAc(b1-4)[Fuc(a1-6)]GlcNAc
Summary of the method: as §1

[23] = biological target: Gal(b1-4)GlcNAc(b1-3)Gal(b1-4)GlcNAc(b1-3)Gal(b1-4)GlcNAc(b1-3)Gal(b1-4)GlcNAc(b1-3)Gal(b1-4)GlcNAc(b1-3)Gal(b1-4)GlcNAc(b1-2)Man(a1-3)[Gal(b1-4)GlcNAc(b1-3)Gal(b1-4)GlcNAc(b1-3)Gal(b1-4)GlcNAc(b1-3)Gal(b1-4)GlcNAc(b1-3)Gal(b1-4)GlcNAc(b1-3)Gal(b1-4)GlcNAc(b1-2)Man(a1-6)]Man(b1-4)GlcNAc(b1-4)GlcNAc
Summary of the method: as §1

[24] = biological target: Gal(b1-4)GlcNAc(b1-3)Gal(b1-4)GlcNAc(b1-3)[Gal(b1-4)GlcNAc(b1-3)Gal(b1-4)GlcNAc(b1-6)]GalNAc
Summary of the method: as §1

Gal4S(b1-4)GlcNAc = biological target: Gal4S(b1-4)GlcNAc
Summary of the method: as §1

B1: Gal 8 (Mus musculus), Q9JL15 (protein)
chain: MGGSHHHHHHGMASMLSLNNLQNIIYNPIIPYVGTITEQLKPGSLIVIRGHVPKDSERFQVDFQLGNSLKPRADVAFHFNPHFKRSSCIVCNTLTQEKWGWEEITYDMPFRKEKSFEIVFMVLKNKFQVAVNGRHVLLYAHRISPEQIDTVGIYGKVNIHSIGFRFSSASALPHTLGDLQSMETSALGLTQINRENIQKPGKLQLSLPFEARLNASMGPGRTVVIKGEVNTNARSFNVDLVAGKTRDIALHLNPHLNVKAFVRNSFLQDAWGEEERNITCFPFSSGMYFEMIIYCDVREFKVAINGVHSLEYKHRFKDLSSIDTLSVDGDIRLLDVRSW
Question: Which “glycan array binding signal (z-score)” value [1] does the source give for B1 here?
Answer: 1.15

Question: And the “glycan array binding signal (z-score)” value [2]?
Answer: -0.083

Question: And the “glycan array binding signal (z-score)” value [3]?
Answer: 4.77

Question: What about the “glycan array binding signal (z-score)” value [4] of the same binder?
Answer: -0.168

Question: What about the “glycan array binding signal (z-score)” value [5] of the same binder?
Answer: -0.248

Question: What about the “glycan array binding signal (z-score)” value [6] of the same binder?
Answer: -0.253

Question: And the “glycan array binding signal (z-score)” value [7]?
Answer: 7.3

Question: And the “glycan array binding signal (z-score)” value [8]?
Answer: 6.58

Question: And the “glycan array binding signal (z-score)” value [9]?
Answer: -0.08

Question: What about the “glycan array binding signal (z-score)” value [10] of the same binder?
Answer: 0.117

Question: And the “glycan array binding signal (z-score)” value [11]?
Answer: -0.212

Question: What about the “glycan array binding signal (z-score)” value [12] of the same binder?
Answer: -0.192

Question: What about the “glycan array binding signal (z-score)” value (Fuc(a1-4)GlcNAc) of the same binder?
Answer: 0.01

Question: What about the “glycan array binding signal (z-score)” value [13] of the same binder?
Answer: -0.263

Question: What about the “glycan array binding signal (z-score)” value [14] of the same binder?
Answer: -0.236

Question: What about the “glycan array binding signal (z-score)” value (Gal(a1-4)Gal(b1-4)Glc) of the same binder?
Answer: -0.18

Question: What about the “glycan array binding signal (z-score)” value (Gal(b1-2)Gal) of the same binder?
Answer: -0.193

Question: What about the “glycan array binding signal (z-score)” value (Gal(b1-3)GalNAc) of the same binder?
Answer: -0.251

Question: And the “glycan array binding signal (z-score)” value [15]?
Answer: -0.235

Question: What about the “glycan array binding signal (z-score)” value [16] of the same binder?
Answer: -0.226

Question: And the “glycan array binding signal (z-score)” value [17]?
Answer: -0.269

Question: What about the “glycan array binding signal (z-score)” value [18] of the same binder?
Answer: -0.263

Question: What about the “glycan array binding signal (z-score)” value [19] of the same binder?
Answer: -0.274

Question: And the “glycan array binding signal (z-score)” value [20]?
Answer: -0.243

Question: And the “glycan array binding signal (z-score)” value (Gal(b1-4)GlcNAc(b1-2)Man)?
Answer: -0.197

Question: And the “glycan array binding signal (z-score)” value [21]?
Answer: 0.454

Question: And the “glycan array binding signal (z-score)” value [22]?
Answer: 6

Question: What about the “glycan array binding signal (z-score)” value [23] of the same binder?
Answer: 7.05

Question: And the “glycan array binding signal (z-score)” value [24]?
Answer: 0.053

Question: What about the “glycan array binding signal (z-score)” value (Gal4S(b1-4)GlcNAc) of the same binder?
Answer: -0.22
